Records with an inconclusive call do not appear. Calls of active or inactive are those of the source. Calls follow the shape of the dose curve; as a rule, active = well fitted curve in the direction sought with a large enough effect; inconclusive = small, poorly fitted or top-dose-only effect, or another doubt; inactive = no such curve, though single readings can be large; an effect the other way counts as inactive or inconclusive.
Key:
HACAT = assay: qHTS assay to identify novel small-molecules to repurpose for Merkel cell carcinoma treatment (AID 1296009); details: MCC and control cell lines, CellTiter-Glo viability, 72 h; at 44.8 µM (top of the series) unless noted; also: nearly all actives have a fitted effect of over 60% in size
How it was run: (§1)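 Dose-response viability screen; 72 hr exposure at 37 degree celsius; CellTiter-Glo added, 10 min room temperature, luminescence read; RLUs scaled between no-cell and DMSO wells.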

MCC-13 = assay: as above; details: MCC and control cell lines, CellTiter-Glo viability, 72 h; series mostly up to 46 µM
How it was run: as §1

MCC-26 = assay: as above; details: MCC and control cell lines, CellTiter-Glo viability, 72 h; series mostly up to 46 µM
How it was run: as §1

MKL-1 = assay: as above; details: MCC and control cell lines, CellTiter-Glo viability, 72 h; series mostly up to 46 µM
How it was run: as §1

MKL-2 = assay: as above; details: MCC and control cell lines, CellTiter-Glo viability, 72 h; series mostly up to 46 µM
How it was run: as §1

NIH3T3 = assay: as above; details: MCC and control cell lines, CellTiter-Glo viability, 72 h; at 44.8 µM (top of the series) unless noted
How it was run: as §1

UISO = assay: as above; details: MCC and control cell lines, CellTiter-Glo viability, 72 h; series mostly up to 46 µM
How it was run: as §1

WaGa = assay: as above; details: MCC and control cell lines, CellTiter-Glo viability, 72 h; series mostly up to 46 µM
How it was run: as §1

C33A = assay: Primary qHTS to identify gynecologic anti-cancer compounds using libraries of approved drugs and bioactive compounds (AID 1345084); details: Gynecologic cancer cell panel viability, ATPlite luminescence, 48 h; series mostly up to 57.5 µM; also: nearly all actives have a fitted effect of over 55% in size
How it was run: (§2)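 Cells, 1,000 per well, were allowed to settle for 16 h at 37 C before compound addition. Five concentrations were tested for 48 h, and viability was read by ATPlite luminescence after 15 min at room temperature.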

CAOV3 = assay: as above; details: Gynecologic cancer cell panel viability, ATPlite luminescence, 48 h; series mostly up to 57.5 µM
How it was run: as §2

CASKI = assay: as above; details: Gynecologic cancer cell panel viability, ATPlite luminescence, 48 h; series mostly up to 57.5 µM
How it was run: as §2

Es-2 = assay: as above; details: Gynecologic cancer cell panel viability, ATPlite luminescence, 48 h; series mostly up to 57.5 µM
How it was run: as §2

HeLa = assay: as above; details: Gynecologic cancer cell panel viability, ATPlite luminescence, 48 h; series mostly up to 57.5 µM
How it was run: as §2

Hek293T [1] = assay: as above; details: Gynecologic cancer cell panel viability, ATPlite luminescence, 48 h, control line for the selectivity index; series mostly up to 57.5 µM
How it was run: as §2

JEG-3 = assay: as above; details: Gynecologic cancer cell panel viability, ATPlite luminescence, 48 h; series mostly up to 57.5 µM
How it was run: as §2

OV90 = assay: as above; details: Gynecologic cancer cell panel viability, ATPlite luminescence, 48 h; series mostly up to 57.5 µM
How it was run: as §2

PA-1 = assay: as above; details: Gynecologic cancer cell panel viability, ATPlite luminescence, 48 h; series mostly up to 57.5 µM
How it was run: as §2

Tov-21-G = assay: as above; details: Gynecologic cancer cell panel viability, ATPlite luminescence, 48 h; series mostly up to 57.5 µM
How it was run: as §2

HEK293T [2] = assay: qHTS assay to identify novel small-molecules to repurpose for Merkel cell carcinoma treatment (AID 1296009); details: MCC and control cell lines, CellTiter-Glo viability, 72 h; at 44.8 µM (top of the series) unless noted; also: nearly all actives have a fitted effect of over 60% in size
How it was run: as §1

SKOV3 = assay: Primary qHTS to identify gynecologic anti-cancer compounds using libraries of approved drugs and bioactive compounds (AID 1345084); details: Gynecologic cancer cell panel viability, ATPlite luminescence, 48 h; series mostly up to 57.5 µM; also: nearly all actives have a fitted effect of over 55% in size
How it was run: as §2

Measured: Potency

CC(=O)N(CC(O)CO)c1c(I)c(C(=O)NCCO)c(I)c(C(=O)NCC(O)CO)c1I (stereo not given)
not listed: HEK293T [2] | SKOV3
inactive: all other assays above

CCOC(=O)NNc1ccc(N(CC)CC(C)O)nn1 (stereo not given)
not listed: MKL-2 | NIH3T3
inactive: all other assays above

NS(=O)(=O)c1ccc(N2CCCCS2(=O)=O)cc1
not listed: MCC-26
inactive: all other assays above

O=C(OCC(COC(=O)c1cccnc1)(COC(=O)c1cccnc1)COC(=O)c1cccnc1)c1cccnc1
not listed: HEK293T [2]
inactive: all other assays above

CCCC(=O)Nc1ccc(O)c(C(C)=O)c1
not listed: MCC-26 | NIH3T3
inactive: all other assays above

COC(=O)/C=C\C(=O)OC
not listed: MCC-26
inactive: all other assays above

CO/N=C(\C(=O)O)c1csc(NC(=O)CCl)n1
not listed: HEK293T [2]
inactive: all other assays above

Cc1cc(CCCOc2c(C)cc(-c3noc(C(F)(F)F)n3)cc2C)on1
not listed: WaGa | CAOV3 | HEK293T [2]
inactive: all other assays above

CCCc1c2oc(C(=O)O)cc(=O)c2cc2c(=O)cc(C(=O)O)n(CC)c12
not listed: HEK293T [2] | SKOV3
inactive: all other assays above

CN(C)CCN(Cc1ccsc1)c1ccccn1
not listed: HEK293T [2]
inactive: all other assays above

CC(=O)N[C@@H](CCC(N)=O)C(=O)O
not listed: MCC-26 | NIH3T3
inactive: all other assays above

N=C(N)c1ccc(OCCCOc2ccc(C(=N)N)cc2)cc1
not listed: Tov-21-G | HEK293T [2]
inactive: all other assays above

Cc1nc([N+](=O)[O-])cn1-c1ccc([N+](=O)[O-])cc1
not listed: CAOV3 | HEK293T [2] | SKOV3
inactive: all other assays above

O=C1CC2(CCCC2)CC(=O)N1
not listed: CAOV3 | HEK293T [2]
inactive: all other assays above

Reference: PubChem BioAssay (NCATS)
